PubChem BioAssay (EPA / NIEHS)
Results filed as inconclusive are left out. Activity calls are given as the source filed them. How the source made its calls, unless noted: active means hit-call score of the fitted dose curve at least 0.9, where 1 is the maximum; inconclusive means response in the unintended direction; inactive means score below 0.9.

Experiments:
[1] = TOX21_p53_BLA_p2_viability: Viability Assessment in the Tox21 HCT-116 p53 Agonism Beta-lactamase Assay, Phase 2 (AID 2283591);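 further: actives lower the ATP signal meaning cytotoxicity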
In short: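 HCT116 p53-bla cells, 4000/well, dosed after 5 h plating (217-fold dilution of DMSO stocks) and incubated 16 h at 37C. Viability taken as cellular ATP by CellTiter-Glo luminescence after 30 min RT; signal loss marks cytotoxicity.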

[2] = TOX21_p53_BLA_p3_viability: Viability Assessment in the Tox21 HCT-116 p53 Agonism Beta-lactamase Assay, Phase 3 (AID 2283593);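 further: cells exposed to compound for 16 h before reading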
In short: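 HCT116 cells, 4000/well, dosed 5 h after plating by pin transfer (217-fold dilution from DMSO stock) and incubated 16 h at 37C, 5% CO2. Viability read as ATP luminescence with CellTiter-Glo after 30 min at room temperature.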

[3] = biological target: Cellular tumor antigen p53 (Homo sapiens) (UniProt P04637); test: TOX21_p53_BLA_p5_ratio: Tox21 HCT-116 p53 Agonism Beta-lactamase Assay, Ratio, Phase 5 (AID 2283599)
Cellular tumor antigen p53 (Homo sapiens), sequence (P04637 whole entry, looked up): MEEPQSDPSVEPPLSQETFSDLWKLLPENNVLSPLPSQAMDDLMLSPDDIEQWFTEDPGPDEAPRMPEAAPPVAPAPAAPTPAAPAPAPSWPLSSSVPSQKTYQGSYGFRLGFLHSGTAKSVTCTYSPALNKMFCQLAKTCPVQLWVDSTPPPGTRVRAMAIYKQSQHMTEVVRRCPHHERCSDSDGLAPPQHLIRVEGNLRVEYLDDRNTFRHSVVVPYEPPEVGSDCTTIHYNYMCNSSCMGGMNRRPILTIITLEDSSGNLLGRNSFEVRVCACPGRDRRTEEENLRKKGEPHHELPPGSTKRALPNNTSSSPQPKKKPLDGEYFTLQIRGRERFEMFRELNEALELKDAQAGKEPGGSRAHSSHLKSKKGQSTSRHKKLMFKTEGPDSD
In short: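 HCT-116 p53-bla cells (4000/well) plated 5 h, dosed with compound (217-fold DMSO dilution) for 16 h at 37 C; CCF4-AM substrate 2 h at room temperature. Activity is the 460/530 nm emission ratio (405 nm excitation), fitted in gain-of-signal direction versus DMSO.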

[4] = TOX21_p53_BLA_p5_viability: Viability Assessment in the Tox21 HCT-116 p53 Agonism Beta-lactamase Assay, Phase 5 (AID 2283600)
In short: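 4000 cells/well; 5 h pre-incubation; DMSO compounds pin-transferred, 217-fold dilution; 16 h, 37C/5% CO2; CCF4-AM 2 h RT; CellTiter-Glo 30 min RT; luminescence.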

[5] = biological target: Cellular tumor antigen p53 (Homo sapiens) (UniProt P04637); test: TOX21_p53_BLA_p4_ratio: Tox21 HCT-116 p53 Agonism Beta-lactamase Assay, Ratio, Phase 4 (AID 2283601)
In short: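 HCT-116 p53 beta-lactamase reporter cells (4000/well) preincubated 5 h, then compound (217-fold dilution of DMSO stock) for 16 h at 37C. CCF4-AM substrate added 2 h at room temperature; 460/530 nm emission ratio fitted upward versus DMSO.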

[6] = TOX21_p53_BLA_p4_viability: Viability Assessment in the Tox21 HCT-116 p53 Agonism Beta-lactamase Assay, Phase 4 (AID 2283597);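 further: hits lower the luminescence signal meaning cytotoxicity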
In short: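 Cells plated, 5 h pre-incubation; DMSO compounds pinned (217-fold dilution); 16 h, 37C/5% CO2; CCF4-AM 2 h RT; CellTiter-Glo 30 min RT; luminescence read.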

[7] = biological target: Thyroid hormone receptor alpha (Rattus norvegicus) + Thyroid hormone receptor beta (Rattus norvegicus) (UniProt P18113+P63059); test: TOX21_TR_LUC_GH3_Antagonist_Followup: Tox21 GH3 Thyroid Hormone Receptor Antagonism Luciferase Follow-Up Assay (AID 2283942)
In short: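 Antagonist mode: GH3 cells seeded 1,500/well, compounds at 15 concentrations (92 uM to 5nM final) plus T3 at 1.0 nM final, 24 h at 37C. Luciferase read with ONE-Glo after 30 min at room temperature.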

THRA (gene 7067) = THRA (gene 7067) (UniProt P10827); test: TOX21_TRA_COA_Antagonist_Followup_ratio: Tox21 Thyroid Hormone Receptor alpha Antagonism through Coactivator Recruitment Follow-Up Assay, Ratio (AID 2283953)
THRA (gene 7067), sequence (P10827 whole entry, looked up, the tested form may be a part): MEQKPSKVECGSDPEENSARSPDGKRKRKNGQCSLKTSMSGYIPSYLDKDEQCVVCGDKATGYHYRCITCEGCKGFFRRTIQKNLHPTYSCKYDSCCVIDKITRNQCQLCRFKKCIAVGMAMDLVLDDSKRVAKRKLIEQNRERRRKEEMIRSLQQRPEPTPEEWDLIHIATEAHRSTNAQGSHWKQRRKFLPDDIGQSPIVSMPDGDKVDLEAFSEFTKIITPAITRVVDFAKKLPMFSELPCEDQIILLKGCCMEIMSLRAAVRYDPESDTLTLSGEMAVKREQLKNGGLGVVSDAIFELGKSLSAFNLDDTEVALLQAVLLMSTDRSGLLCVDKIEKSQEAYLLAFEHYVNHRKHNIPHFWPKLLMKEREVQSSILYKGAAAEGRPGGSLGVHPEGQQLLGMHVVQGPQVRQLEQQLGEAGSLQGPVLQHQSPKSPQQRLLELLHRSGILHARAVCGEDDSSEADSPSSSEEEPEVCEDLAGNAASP
In short: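 520:495 nm emission ratio (excitation 340 nm) reports fluorescein-SRC-2 peptide recruitment to GST-TRα LBD by TR-FRET with Tb anti-GST antibody. Values were normalized to DMSO (0%) and T3 control wells (100%); loss of signal indicated antagonism.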

THRB (gene 7068) [8] = biological target: THRB (gene 7068) (UniProt P10828); test: TOX21_TRB_BLA_Antagonist_Followup_ratio: Tox21 Thyroid Hormone Receptor beta Antagonism Beta-lactamase (BLA) Follow-Up Assay, Ratio (AID 2283958)
THRB (gene 7068), sequence (P10828 whole entry, looked up, the tested form may be a part): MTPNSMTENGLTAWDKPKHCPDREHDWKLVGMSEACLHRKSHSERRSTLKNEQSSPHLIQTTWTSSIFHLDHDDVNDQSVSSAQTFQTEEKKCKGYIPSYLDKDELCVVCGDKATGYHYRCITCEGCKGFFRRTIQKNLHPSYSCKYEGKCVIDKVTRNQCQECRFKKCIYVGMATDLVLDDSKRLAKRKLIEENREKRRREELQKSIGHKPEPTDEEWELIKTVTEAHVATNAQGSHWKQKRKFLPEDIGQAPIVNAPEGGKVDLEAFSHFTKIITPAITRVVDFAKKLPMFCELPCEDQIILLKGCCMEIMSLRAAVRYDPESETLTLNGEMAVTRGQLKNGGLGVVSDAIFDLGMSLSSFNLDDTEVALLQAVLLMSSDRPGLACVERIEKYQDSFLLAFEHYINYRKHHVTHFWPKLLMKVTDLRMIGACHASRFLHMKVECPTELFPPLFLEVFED
In short: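 HEK293T cells with a GAL4-TRb LBD fusion and UAS-bla reporter, 3,000 cells/well in phenol red-free DMEM with 2% charcoal-stripped FBS. Exposed 18 h at 37C to 11 concentrations in triplicate; CCF4 460:530 nm ratio after 2 h, DMSO-referenced.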

[9] = TOX21_TRB_BLA_Antagonist_Followup_viability: Viability Assessment in the Tox21 Thyroid Hormone Receptor beta Antagonism Beta-lactamase (BLA) Follow-Up Assay (AID 2283961)
In short: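 TRβ-bla HEK293T (human TRβ LBD fused to GAL4 DBD), 3,000 cells/well, 2% charcoal-stripped FBS, phenol red-free medium; 18 h compound exposure, 37C; CellTiter-Glo 30 min RT; luminescence, loss-of-signal readout.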

THRB (gene 7068) [10] = biological target: THRB (gene 7068) (UniProt P10828); test: TOX21_TRB_COA_Antagonist_Followup_ratio: Tox21 Thyroid Hormone Receptor beta Antagonism through Coactivator Recruitment Follow-Up Assay, Ratio (AID 2283967)
In short: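 Cell-free TR-FRET: GST-TRb LBD (5.0 nM) with fluorescein-SRC-2 peptide (200 nM) and Tb anti-GST antibody (2 nM), 0.10% BSA. 520:495 nm emission ratio normalized to DMSO (0%) and T3 (100%).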

[11] = biological target: Retinoic acid receptor RXR-alpha (Homo sapiens) (UniProt P19793); test: TOX21_TR_RXR_BLA_Antagonist_Followup_ratio: Tox21 Thyroid Hormone Receptor beta Retinoid X Receptor alpha (RXRa) Antagonism Beta-lactamase (BLA) Follow-Up Assay, Ratio (AID 2283972)
Retinoic acid receptor RXR-alpha (Homo sapiens), sequence (P19793 whole entry, looked up): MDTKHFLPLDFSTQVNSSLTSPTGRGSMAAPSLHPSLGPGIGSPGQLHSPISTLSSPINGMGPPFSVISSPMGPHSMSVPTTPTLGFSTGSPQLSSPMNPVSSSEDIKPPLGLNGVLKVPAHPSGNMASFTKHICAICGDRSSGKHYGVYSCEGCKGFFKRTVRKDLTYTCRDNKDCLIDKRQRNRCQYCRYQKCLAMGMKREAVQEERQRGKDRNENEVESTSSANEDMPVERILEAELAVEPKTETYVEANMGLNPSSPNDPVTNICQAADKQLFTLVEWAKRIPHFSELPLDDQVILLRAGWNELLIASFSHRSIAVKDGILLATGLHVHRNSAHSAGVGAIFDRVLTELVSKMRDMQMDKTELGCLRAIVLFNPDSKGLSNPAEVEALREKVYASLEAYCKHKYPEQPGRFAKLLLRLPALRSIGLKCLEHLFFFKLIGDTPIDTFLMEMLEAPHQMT
In short: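 HEK293T RXRa-bla, 2% charcoal-stripped FBS medium, 16 h compound exposure at 37C, qHTS 11 conc x3. CCF4 FRET ratio ch2/ch1 (460:530), DMSO = baseline, loss-of-signal fit.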

[12] = TOX21_TR_RXR_BLA_Antagonist_Followup_viability: Viability Assessment in the Tox21 Thyroid Hormone Receptor beta Retinoid X Receptor alpha (RXRa) Antagonism Beta-lactamase (BLA) Follow-Up Assay (AID 2283979)
In short: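 RXRa-bla HEK293T cells (2,500/well, phenol red-free DMEM, 2% charcoal-stripped FBS) were attached 5 h, then exposed to compounds at 11 concentrations in triplicate for 16 h at 37C. Viability measured by CellTiter-Glo ATP luminescence, bidirectional fitting versus DMSO.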

[13] = CCTE_Harrill_HTTr_Viability_MCF7: CCTE's 6-hour Cell Viability Assessment for the High-Throughput Transcriptomics (HTTr) Platform, in MCF-7 cells cultured in DMEM + 10% fetal bovine serum, Harrill Lab (AID 2284010; active means hit-call score of the fitted dose curve at least 0.9, where 1 is the maximum; inactive means score below 0.9)
In short: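 MCF-7 cells in DMEM + 10% FBS, 384-well, exposed 6 h to an eight-point dilution series. Membrane integrity scored by high-content imaging of propidium iodide exclusion; bidirectional fit versus DMSO.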

[14] = CCTE_Harrill_HTTr_Apoptosis_MCF7: CCTE's 6-hour Apoptosis Assessment for the High-Throughput Transcriptomics (HTTr) Platform, in MCF-7 cells cultured in DMEM + 10% fetal bovine serum, Harrill Lab (AID 2284011; active means hit-call score of the fitted dose curve at least 0.9, where 1 is the maximum; inactive means score below 0.9)
In short: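 MCF-7 (DMEM + 10% FBS), 384-well; 8-pt dilution series, 6 h chemical exposure; caspase-3/7 activation via CellEvent Caspase 3/7 Green, HCI; bidirectional fit vs DMSO.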

[15] = CCTE_Harrill_HTTr_CellCount_MCF7: CCTE's Cell Proliferation Assessment for the High-Throughput Transcriptomics (HTTr) Platform, Harrill Lab (AID 2284012);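 further: cells exposed to compound for six hours; intended direction is loss of nuclei count meaning fewer cells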
In short: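 MCF7 cells exposed 6 hours to an eight-point dilution series; Hoechst-stained nuclei counted by high-content imaging. Bidirectional curve fitting against DMSO baseline.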

Measured: AC50

O=C(O)CCC(=O)Nc1ccc(S(=O)(=O)Nc2nccs2)cc1
inactive: [1] | [2] | [3] | [4] | [5]

CC1(C)S[C@@H]2[C@H](NC(=O)C(c3ccccc3)S(=O)(=O)O)C(=O)N2[C@H]1C(=O)O (stereo partly specified)
inactive: [1] | [2] | [6] | [5]

CC1=C(C)C(=O)C(C(CCCCCC(=O)O)c2ccccc2)=C(C)C1=O (stereo unspecified)
inactive: [1] | [2] | [6] | [4] | [5]

CCOC(=O)COc1ccc2c(C)c(CCN(CC)CC)c(=O)oc2c1Cl
inactive: [1] | [2] | [3] | [4] | [5]

O=C(CCc1ccc(O)cc1)c1c(O)cc(O)cc1O
inactive: [2]

C=CC(=O)OCCCl
inactive: [2]

CC[C@@]1(O)C[C@@H]2CN(CCc3c([nH]c4ccccc34)[C@@](C(=O)OC)(c3cc4c(cc3OC)N(C)[C@H]3[C@@](O)(C(=O)OC)[C@H](OC(C)=O)[C@]5(CC)C=CCN6CC[C@]43[C@@H]65)C2)C1
active: [7] 17.5 µM | THRB (gene 7068) [8] 73.4 nM
inactive: THRA (gene 7067) | [9] | THRB (gene 7068) [10] | [11] | [12]

CC[C@H](CC[C@@H](C)[C@H]1CC[C@H]2[C@@H]3CC=C4C[C@@H](O)CC[C@]4(C)[C@H]3CC[C@]12C)C(C)C
inactive: [13] | [14] | [15]
